Most compounds without a hit are left out; they make up all but 5.1% or so of the library.
GRIN3A LBD mod – modulates the human NR3A ligand-binding domain; AID 1259313; 2.5% of 340,000 active; Tm shift relative to glycine control, % at 25 µM; NR3A LBD differential scanning fluorimetry, Tm shift; 0% = protein alone, 100% = glycine-bound protein;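 active means melting temperature shift of at least 10% of the positive control shift, at one fixed dose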
CRFR2-BP ag – agonists of human CRF-binding protein/CRF-R2 receptor complex; HEK293 CRF-R2/CRF-BP, calcium dye fluorescence (FLIPR); percent of saturating CRF peptide response; activation, % at 13.2 µM; 0.46% of 350,000 active; AID 588473;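 active means activation of at least 50%, plus an integration ratio under a set limit after plate pattern correction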
MPTP block – inhibitors of mitochondrial permeability transition pore | 1.4% of 360,000 active | inhibition, % at 10 µM | isolated mouse mitochondria, Ca2+ swelling absorbance, 30 min;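 active means inhibition of 50% or more, scaled per plate between neutral and stimulator controls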
ANO1 activ – activates or potentiates the mouse TMEM16A chloride channel; 0.3% of 340,000 active; B-score at 10 µM; AID 623877; HEK293 TMEM16A/YFP-H148Q/I152L, iodide quench fluorescence; active compounds read low; Q8BHY3;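 active means fluorescence-ratio B-score plate-corrected deviation score at least 3 library SD below zero, with starting fluorescence score within 5 deviations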;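 further: channel opened by trigger with iodide after compound preincubation; score built on the fluorescence ratio of max minus min over baseline; more negative score means more quench and so TMEM16A activation or potentiation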
Target sequence (Q8BHY3 whole entry, looked up): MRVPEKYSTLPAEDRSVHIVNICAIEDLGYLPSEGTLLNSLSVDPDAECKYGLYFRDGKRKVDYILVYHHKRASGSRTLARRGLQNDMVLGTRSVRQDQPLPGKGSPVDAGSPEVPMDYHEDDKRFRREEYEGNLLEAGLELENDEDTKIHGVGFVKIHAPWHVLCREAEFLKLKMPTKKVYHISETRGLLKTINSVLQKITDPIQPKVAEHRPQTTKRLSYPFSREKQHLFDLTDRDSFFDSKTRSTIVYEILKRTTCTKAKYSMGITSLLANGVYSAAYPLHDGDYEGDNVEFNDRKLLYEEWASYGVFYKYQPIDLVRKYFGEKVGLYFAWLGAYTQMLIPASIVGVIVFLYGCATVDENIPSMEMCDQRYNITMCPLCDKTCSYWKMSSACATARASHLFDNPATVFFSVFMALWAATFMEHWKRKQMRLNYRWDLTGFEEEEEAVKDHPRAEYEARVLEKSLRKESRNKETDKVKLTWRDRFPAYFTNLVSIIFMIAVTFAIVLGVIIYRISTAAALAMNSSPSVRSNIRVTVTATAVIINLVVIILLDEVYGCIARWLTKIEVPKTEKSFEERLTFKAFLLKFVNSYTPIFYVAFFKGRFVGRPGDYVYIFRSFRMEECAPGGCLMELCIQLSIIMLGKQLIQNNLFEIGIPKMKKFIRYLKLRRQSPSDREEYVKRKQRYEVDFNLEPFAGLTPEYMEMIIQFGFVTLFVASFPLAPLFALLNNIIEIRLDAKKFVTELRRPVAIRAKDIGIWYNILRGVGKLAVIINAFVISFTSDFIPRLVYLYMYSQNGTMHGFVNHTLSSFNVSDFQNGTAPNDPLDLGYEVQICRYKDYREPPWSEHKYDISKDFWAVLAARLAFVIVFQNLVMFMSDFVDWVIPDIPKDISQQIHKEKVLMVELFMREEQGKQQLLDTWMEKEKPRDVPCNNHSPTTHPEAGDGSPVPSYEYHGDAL
ANO1 block – blocks the mouse calcium-activated chloride channel TMEM16A; Q8BHY3; HEK293 TMEM16A/YFP iodide influx fluorescence, ionomycin; normalized B-score (activity score, 25-100; higher = stronger inhibition) at 10 µM; 1.2% of 310,000 active; AID 588511;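 active means ratio plate-corrected score three or more library SD toward inhibition, starting fluorescence score within five deviations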;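 further: score derived from kinetic fluorescence span divided by baseline fluorescence per well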
CRFR2-BP antag – CRF-BP/CRF-R2 complex antagonism | HEK293 CRF-R2/CRF-BP, CRF-induced calcium fluorescence | inhibition, % at 11.8 µM | 0.59% of 350,000 active | AID 588475;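 active means inhibition of the ligand-induced calcium signal above about 50% at the single tested concentration, limit read from the data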
Rh123 counter – membrane potential counter-screen of mitochondrial pore inhibitors; shares compounds with MPTP block; isolated mitochondria, Rhodamine 123 fluorescence; inhibition, % at 10 µM; 78% of 5,000 active; AID 624504; in the data active means inhibition above about 22%
A number is an active result.

For COc1ccc(C(=O)N[C@H](C(=O)NCCCSc2ccccc2)C(C)C)cc1 the results were GRIN3A LBD mod inactive, CRFR2-BP ag inactive, MPTP block inactive, ANO1 activ inactive and CRFR2-BP antag inactive.
CCCNC(=S)Nc1ccc(Nc2ccccc2)cc1 was read as GRIN3A LBD mod inactive, CRFR2-BP ag inactive, MPTP block inactive, ANO1 activ inactive, ANO1 block inactive and CRFR2-BP antag inactive.
C[C@H]1c2cccc(O)c2C(O)=C2C(=O)[C@]3(O)C(O)=C(C(N)=O)C(=O)[C@@H](N(C)C)[C@@H]3[C@@H](O)[C@@H]21 was read as GRIN3A LBD mod inactive, CRFR2-BP ag inactive, MPTP block 79.9, ANO1 activ inactive, ANO1 block inactive, CRFR2-BP antag inactive and Rh123 counter inactive.
CCC(C)/C(C)=N/NC(=O)CNS(=O)(=O)c1ccc([N+](=O)[O-])cc1 (stereo unspecified) was read as GRIN3A LBD mod inactive, CRFR2-BP ag inactive, MPTP block inactive, ANO1 activ inactive, ANO1 block inactive and CRFR2-BP antag inactive.
Cc1cnc(NC(=O)Nc2ccc(Cl)cc2)s1 was read as GRIN3A LBD mod 25.5, CRFR2-BP ag inactive, MPTP block 82.3, ANO1 activ inactive, ANO1 block inactive, CRFR2-BP antag inactive and Rh123 counter 86.0.
For Cc1ccc(C2C(C#N)=C(N)SC(N)=C2C#N)cc1 the results were GRIN3A LBD mod inactive, CRFR2-BP ag inactive, MPTP block 54, ANO1 activ inactive, CRFR2-BP antag inactive and Rh123 counter 67.
`COc1ccc(CN2CCCC(C(=O)c3ccc4c(c3)OCO4)C2)c(F)c1` (stereo unspecified) gave GRIN3A LBD mod inactive, CRFR2-BP ag inactive, MPTP block inactive, ANO1 activ inactive, ANO1 block inactive and CRFR2-BP antag inactive.
CCOC(=O)c1cc(NC(=O)Nc2ccc(Br)cc2)c(C)nc1C was read as GRIN3A LBD mod inactive, CRFR2-BP ag inactive, MPTP block 74, ANO1 activ inactive, ANO1 block inactive, CRFR2-BP antag inactive and Rh123 counter 70.
CN(C)c1ccc(/C=C/C=C2/SC(=S)N(c3ccccc3)C2=O)cc1 was read as GRIN3A LBD mod inactive, CRFR2-BP ag inactive, MPTP block 57.9, ANO1 activ inactive, ANO1 block inactive, CRFR2-BP antag inactive and Rh123 counter inactive.
Screening O=C(COc1ccc2ccccc2c1Br)Nc1ccncc1 returned GRIN3A LBD mod 13.6, CRFR2-BP ag inactive, MPTP block 91.9, ANO1 activ inactive, ANO1 block inactive, CRFR2-BP antag inactive and Rh123 counter 81.6.
Screening C[C@@H]1CN([C@H](C)CO)C(=O)c2cc(C#CC3CC3)cnc2O[C@H]1CN(C)S(C)(=O)=O returned CRFR2-BP ag inactive, MPTP block inactive and CRFR2-BP antag inactive.
Screening COC(=O)c1c(C)oc2ccc(N(C(=O)c3ccncc3)S(=O)(=O)c3ccccc3)cc12 returned GRIN3A LBD mod inactive, CRFR2-BP ag inactive, MPTP block inactive, ANO1 activ inactive, ANO1 block inactive and CRFR2-BP antag inactive.
`O=C(/C(=C\c1ccccc1)c1nc2ccccc2[nH]1)c1ccc(Cl)cc1` gave GRIN3A LBD mod inactive, CRFR2-BP ag inactive, MPTP block 74.6, ANO1 activ inactive, ANO1 block inactive, CRFR2-BP antag inactive and Rh123 counter 75.0.
`Cc1ccc(N(CC(=O)NCCc2ccc(F)cc2)S(=O)(=O)c2ccc(Cl)c([N+](=O)[O-])c2)c(C)c1` gave GRIN3A LBD mod inactive, CRFR2-BP ag inactive, MPTP block 68, ANO1 activ inactive, ANO1 block inactive, CRFR2-BP antag inactive and Rh123 counter 70.
CC(C)(C)c1ccc(Oc2ccc(NC(=O)c3cccs3)cn2)cc1 was read as GRIN3A LBD mod inactive, CRFR2-BP ag inactive, MPTP block 54, ANO1 activ inactive, ANO1 block inactive, CRFR2-BP antag inactive and Rh123 counter 44.
Screening Cc1ccccc1C(=O)Nc1cccc(NC(=S)NC(=O)c2cccs2)c1 returned GRIN3A LBD mod inactive, CRFR2-BP ag inactive, MPTP block inactive, ANO1 activ inactive, ANO1 block inactive and CRFR2-BP antag inactive.
CCOC(=O)Cc1csc(NC(=O)Nc2ccc(Cl)cc2)n1 was read as GRIN3A LBD mod inactive, CRFR2-BP ag inactive, MPTP block 74.3, ANO1 activ inactive, ANO1 block inactive, CRFR2-BP antag inactive and Rh123 counter 76.5.
For Cc1ccc2nc(/C(C#N)=C\c3cc(O)ccc3[N+](=O)[O-])[nH]c2c1 the results were GRIN3A LBD mod inactive, CRFR2-BP ag inactive, MPTP block inactive, ANO1 activ inactive, ANO1 block inactive and CRFR2-BP antag inactive.
`Cc1ccc(N2C(=O)C3C4C=CC(CNC(=S)Nc5ccc(F)cc5)(O4)C3C2=O)cc1` (stereo unspecified) gave GRIN3A LBD mod inactive, CRFR2-BP ag inactive, MPTP block inactive, ANO1 activ inactive, ANO1 block inactive and CRFR2-BP antag inactive.
`COC1CCC2(C)C(=CCC3C4CC(O)CC4(C)CCC32)C1` (stereo unspecified) gave GRIN3A LBD mod inactive, CRFR2-BP ag inactive, MPTP block 81, ANO1 activ inactive, CRFR2-BP antag inactive and Rh123 counter 73.
Cc1ccc2c(c1)nnn2C1CCN(S(=O)(=O)c2ccc(C(=O)N3CC(C)CC(C)C3)cc2)CC1 (stereo unspecified) was read as GRIN3A LBD mod inactive, CRFR2-BP ag inactive, MPTP block 56, ANO1 activ inactive, ANO1 block inactive, CRFR2-BP antag inactive and Rh123 counter 40.
Screening CCn1cc(C(=O)N[C@H](C(=O)NCCCn2ccnc2)C(C)C)c(=O)c2cc3c(cc21)OCO3 returned GRIN3A LBD mod inactive, CRFR2-BP ag inactive, MPTP block inactive, ANO1 activ inactive, ANO1 block inactive and CRFR2-BP antag inactive.
For O=c1c2c3c(sc2nc2n1CCCS2)CCCC3 the results were GRIN3A LBD mod inactive, CRFR2-BP ag inactive, MPTP block inactive, ANO1 activ inactive, ANO1 block inactive and CRFR2-BP antag inactive.
Screening Cc1cc(/C=C2/SC(=S)N(c3cccc(C(F)(F)F)c3)C2=O)c(C)n1-c1cccnc1 returned GRIN3A LBD mod inactive, CRFR2-BP ag inactive, MPTP block 105, ANO1 activ inactive, ANO1 block inactive, CRFR2-BP antag inactive and Rh123 counter 87.
Screening Cc1ccc(NC(=O)CSc2ccccc2)cc1S(=O)(=O)N1CCCCC1 returned GRIN3A LBD mod inactive, CRFR2-BP ag inactive, MPTP block inactive, ANO1 activ inactive and CRFR2-BP antag inactive.
`N#CCSc1ccccc1NC(=O)COC(=O)CCN1C(=O)C2CC=CCC2C1=O` (stereo unspecified) gave GRIN3A LBD mod inactive, CRFR2-BP ag inactive, MPTP block inactive, ANO1 activ inactive and CRFR2-BP antag inactive.
COC(CN(C)S(=O)(=O)c1cc2c3c(c1)CCC(=O)N3CCC2)OC was read as GRIN3A LBD mod inactive, CRFR2-BP ag inactive, MPTP block inactive, ANO1 activ inactive, ANO1 block inactive and CRFR2-BP antag inactive.
`O=C(O)c1ccc(CSc2nnc(-c3ccc(Cl)cc3)o2)cc1` gave GRIN3A LBD mod inactive, CRFR2-BP ag inactive, MPTP block inactive, ANO1 activ inactive, ANO1 block inactive and CRFR2-BP antag inactive.
Screening CCCc1cc(=O)n2[nH]c(NC(=O)c3ccco3)nc2n1 returned GRIN3A LBD mod inactive, CRFR2-BP ag inactive, MPTP block inactive, ANO1 activ inactive, ANO1 block inactive and CRFR2-BP antag inactive.
Screening NS(=O)(=O)c1ccc(NC(=S)Nc2ccc(F)c(F)c2)cc1 returned GRIN3A LBD mod inactive, CRFR2-BP ag inactive, MPTP block 67.3, ANO1 activ inactive, ANO1 block inactive, CRFR2-BP antag 68.7 and Rh123 counter 67.9.
`COc1ccc(CNC(=S)Nc2ccc(Br)cc2)cc1` gave GRIN3A LBD mod inactive, CRFR2-BP ag inactive, MPTP block 87.8, ANO1 activ inactive, ANO1 block inactive, CRFR2-BP antag inactive and Rh123 counter 91.8.

Assay outcomes deposited in PubChem by several laboratories.
